Results as given in the supplement of paper PMC13380429.
A number with no mark means an inactive call.

Tested on: Vero E6 infected with SARS-CoV-2
Test: inhibition of SARS-CoV-2 cytopathic effect; higher = more antiviral protection, active = above 15
Conditions: 48 h

SMILES | inhibition of SARS-CoV-2 cytopathic effect (1 nM) | inhibition of SARS-CoV-2 cytopathic effect (8.33 nM) | inhibition of SARS-CoV-2 cytopathic effect (100 nM) | inhibition of SARS-CoV-2 cytopathic effect (833.33 nM) | inhibition of SARS-CoV-2 cytopathic effect (10000 nM)
COc1cc2nc(C3CC3)nc(N3CCN(c4ccccc4OC)CC3)c2cc1OC | -1.86% | -1.01% | -1.01% | 1.94% | -4.17%
CCNCC(O)c1cccc(O)c1 (stereo not given) [etilefrine] | -0.51% | 2.79% | -0.96% | -0.19% | 1.89%
CC(C)(O)C(=O)Nc1ccc([N+](=O)[O-])c(C(F)(F)F)c1 [2-hydroxyflutamide] | 0.48% | 0.38% | -0.65% | -2.57% | -4.93%
O=C1CCC2CCC(=O)N12 [rolziracetam] | 0.67% | 1.21% | 1.49% | -1.36% | -2.89%
COc1cc(/C=C2\CCC/C(=C\c3ccc(O)c(OC)c3)C2=O)ccc1O [cyclovalone] | -0.89% | 0.77% | 2.28% | 6.64% | 29.5% (active)
O=C(O)Cc1ccccc1Nc1c(Cl)cccc1Cl [diclofenac] | 1.25% | 0.03% | 0.38% | -0.74% | 0.2%
C=C1CC[C@H](O)C/C1=C/C=C1\CCC[C@]2(C)[C@@H]([C@H](C)CCCC(C)(C)O)CC[C@@H]12 [calcifediol] | 0.8% | -2.15% | -3.43% | -0.54% | 0.11%
Cc1oc(-c2ccccc2)nc1CCOc1ccc(CC2SC(=O)NC2=O)c2sccc12 (stereo not given) [edaglitazone] | 0.32% | 0.98% | 0.63% | 1.32% | 2.31%
CC(C(=O)O)c1ccc2c(c1)CC(=O)c1ccccc1S2 (stereo not given) [zaltoprofen] | 1.83% | 2.8% | 3.97% | 0.28% | 1.17%
CN1CCC(Nc2ncc3ncnc(Nc4ccc(F)c(Cl)c4)c3n2)CC1 | 0.68% | 1.23% | -4.55% | -7.55% | -2.79%
CO[C@@]1(NC(=O)C2SC(=C(C(N)=O)C(=O)O)S2)C(=O)N2C(C(=O)O)=C(CSc3nnnn3C)CS[C@@H]21 (stereo not given in full) [cefotetan] | 0.97% | 1.11% | 2.32% | -0.94% | 0.24%
Cc1ccccc1CN1C(=O)C2=C(CCN(Cc3ccccc3)C2)N2CCN=C12 | 0.63% | 0.83% | 0.4% | 3.83% | 0.84%
Cc1cccc(/C=N/Nc2cc(N3CCOCC3)nc(OCCc3ccccn3)n2)c1 | 0.81% | 1.56% | 26.8% (active) | 20.4% (active) | 19.1% (active)
COc1c2ccoc2cc2oc(=O)ccc12 [bergapten] | -0.67% | -0.91% | -2.71% | 3.76% | 14.6%
C=C1C(=O)O[C@@H]2[C@H]3O[C@]3(C)CC/C=C(\C)CC[C@@H]12 [parthenolide-(alternate-stereo)] | 0.91% | -1.19% | -2.99% | 2.8% | 23.8% (active)
O=C1NC(=O)c2cc(Nc3ccc(F)cc3)c(Nc3ccc(F)cc3)cc21 | 1.21% | -0.56% | -1.81% | 0.4% | 10.3%
CC(C)CN(C[C@@H](O)[C@H](Cc1ccccc1)NC(=O)O[C@H]1CCOC1)S(=O)(=O)c1ccc(N)cc1 [amprenavir] | -0.22% | 1.43% | -0.29% | -1.76% | -0.72%
CSc1nc2ccc3nc(NC(=O)C(c4ccccc4)c4ccccc4)sc3c2s1 | 1.77% | 1.67% | 1.24% | 1.38% | -1.25%
O=C1OC2(c3ccc(O)cc3Oc3cc(O)ccc32)c2ccccc21 [fluorescein] | -8.63% | -9.87% | -11.5% | -5.06% | -7.22%
CN(C)CCOc1ccc(/C(=C(/CCCl)c2ccccc2)c2ccccc2)cc1 [toremifene] | 1.37% | 1.85% | 1.34% | 2.22% | 23.7% (active)
CCCCCCCC/C=C\CCCCCCCC(=O)NCCO [oleoylethanolamide] | 1.05% | -0.89% | -0.87% | 0.17% | -4.33%
CCOC(=O)c1cncn1[C@H](C)c1ccccc1 [etomidate] | 0.18% | -0.71% | -2.47% | 1.97% | 0.06%

SMILES | inhibition of SARS-CoV-2 cytopathic effect (1 nM) | inhibition of SARS-CoV-2 cytopathic effect (8.33 nM) | inhibition of SARS-CoV-2 cytopathic effect (100 nM) | inhibition of SARS-CoV-2 cytopathic effect (833.33 nM) | inhibition of SARS-CoV-2 cytopathic effect (10000 nM)
CC1COc2c(N3CCN(C)CC3)c(F)cc3c(=O)c(C(=O)O)cn1c23 (stereo not given) [ofloxacin] | 1.97% | 0.365% | 0.065% | -0.975% | 1.25%
Clc1ccc2nsnc2c1NC1=NCCN1 [tizanidine] | 2.21% | 4.56% | 1.5% | 2.93% | 0.03%
COc1ncc2cc(C(=O)Nc3cc(C(=O)NCc4cccc(Cl)c4)ccc3Cl)c(=O)[nH]c2n1 | -2.51% | 1.46% | 0.99% | 0.54% | 2.62%
COc1ccc2cc(-c3cc(-c4cc(Cl)cc(Cl)c4)nn3[C@@H](C)c3ccc(C(=O)NCCC(=O)O)cc3)ccc2c1 | -1.85% | -0.02% | 0.97% | 4.66% | 4.95%
NS(=O)(=O)Nc1ncnc(OCCOc2ncc(Br)cn2)c1-c1ccc(Br)cc1 | -1.74% | -0.97% | -0.65% | -3.11% | -3.32%
CN1C(=O)CC(c2ccccc2)C1=O (stereo not given) [phensuximide] | 2.58% | 3.13% | 2.74% | 2.55% | -1.46%
Cc1ncc(CN2CC=C(c3ccccc3)CC2)c(N)n1 | 0.67% | 0.52% | -0.09% | 0.15% | 0.43%
Cn1c(=O)c2c(ncn2CC(=O)O)n(C)c1=O [acefylline] | -0.43% | 3.14% | 12.4% | 0.66% | 0.73%
CCN(CC)C(=O)N[C@H]1C[C@@H]2c3cccc4[nH]cc(c34)C[C@H]2N(C)C1 [terguride] | -0.35% | -0.23% | -0.57% | -2.15% | -0.04%
CCOc1nc2cccc(C(=O)O)c2n1Cc1ccc(-c2ccccc2-c2noc(=O)[nH]2)cc1 [azilsartan] | 0.19% | 1.58% | 2.59% | 2.65% | 0.22%
COc1ccc(CCO[C@@H]2CCCC[C@H]2N2CC[C@@H](O)C2)cc1OC [vernakalant] | -0.46% | 0.39% | -0.75% | 1.67% | -1.63%
CC(C)(C)NC[C@H](O)COc1cccc2c1CCCC2=O [levobunolol] | -6.66% | -1.55% | -0.235% | 2.58% | 2.67%
O=C1C2C=Nc3ccccc3C2=NN1c1ccc(Cl)cc1 (stereo not given) | 0.17% | -0.02% | 1.99% | 3.3% | -0.09%
O/N=C/c1ccc(-c2ccc(O)c(F)c2)c(Cl)c1O | -3.41% | -2.33% | -2.06% | -0.62% | -12.8%
OC[C@H]1O[C@@H](n2cnc3c(NC4CCCC4)nc(Cl)nc32)[C@H](O)[C@@H]1O [2-chloro-N6-cyclopentyladenosine] | -3.44% | 0.41% | 2.9% | 2.35% | -0.77%
CC/C(=C(/CC)c1ccc(O)cc1)c1ccc(O)cc1 [diethylstilbestrol] | -1.15% | -2.29% | -2.18% | 3.59% | 6.76%
NS(=O)(=O)c1cc2c(cc1C(F)(F)F)NC(Cc1ccccc1)NS2(=O)=O (stereo not given) [bendroflumethiazide] | -0.89% | -3.12% | -0.42% | -1.39% | 0.82%
COC(=O)CCC(=O)CN [methyl-aminolevulinate] | 2.97% | 2.46% | 1.49% | 3.55% | 5.12%
O=C1CN2Cc3c(ccc(Cl)c3Cl)N=C2N1 [anagrelide] | 0.79% | -0.94% | -1.24% | -0.35% | 0.92%
OC(CCCN1CCCCC1)(c1ccccc1)c1ccccc1 [diphenidol] | -5.55% | -3.34% | -2.4% | -1.92% | -2.8%
Oc1cccc(-c2c3nc(c(-c4cccc(O)c4)c4ccc([nH]4)c(-c4cccc(O)c4)c4nc(c(-c5cccc(O)c5)c5ccc2[nH]5)CC4)C=C3)c1 [temoporfin] | -0.78% | 3.96% | -0.62% | -2.48% | -5.99%
